rCAG RNA binder: binds r(CAG) RNA repeats; 370,000 tested, 1.3% active; r(CAG) RNA repeat, TO-PRO-1 dye displacement fluorescence; inhibition, % at 3 µM;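 active means inhibition above the plate cutoff, the mean of all test compounds on that plate plus 3 SD, cut at about 35% in these data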;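 further: 0% = DMSO alone and 100% = 100 µM mitoxantrone as full dye displacement; higher means more dye released from RNA so lower well fluorescence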
ALR inh: blocks human ALR sulfhydryl oxidase activity | P55789 | purified ALR, DTT oxidation, H2O2 HRP-luminol luminescence | inhibition, % (concentration not given with the values) | 290,000 tested, 3.8% active;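 active means mean replicate inhibition above about 79%, with every replicate also reaching it, limit read from the data; inconclusive means only one of the two criteria met; inactive means mean below limit and not every replicate reaching it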
A3A deaminase: inhibitors of human APOBEC3A DNA deaminase. recombinant A3A, FAM/TAMRA ssDNA deamination fluorescence. inhibition, % at 20 µM. 330,000 tested, 0.41% active;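 active means at least 40% inhibition at 20 µM here, with at most 30% in a related deaminase screen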;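 further: plate controls were A3A with DMSO for no effect and wells lacking A3A enzyme for full effect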
Target sequence (P31941 whole entry, looked up): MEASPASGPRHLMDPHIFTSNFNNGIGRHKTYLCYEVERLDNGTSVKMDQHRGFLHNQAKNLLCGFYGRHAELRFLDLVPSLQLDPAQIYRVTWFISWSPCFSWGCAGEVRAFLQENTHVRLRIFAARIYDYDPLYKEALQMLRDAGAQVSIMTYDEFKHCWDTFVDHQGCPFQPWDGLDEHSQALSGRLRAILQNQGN
PHOSPHO1 inh: PHOSPHO1 (human) inhibition | 290,000 tested, 1.1% active | inhibition, % at 13.3 µM | recombinant PHOSPHO1, absorbance phosphatase assay | Q8TCT1 | AID 1565; in the data active means inhibition above about 60%
A3G deaminase: blocks human APOBEC3G single-stranded DNA deamination; Q9HC16; recombinant A3G, ssDNA deamination FAM/TAMRA fluorescence; inhibition, % at 20 µM; 330,000 tested, 0.28% active; AID 493012;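 active means inhibition of at least 40% at 20 µM, with no more than 30% in the related APOBEC3A deaminase screen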;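 further: plate controls were DMSO wells with A3G for no effect and wells lacking A3G enzyme for full effect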
Target sequence (Q9HC16 whole entry, looked up): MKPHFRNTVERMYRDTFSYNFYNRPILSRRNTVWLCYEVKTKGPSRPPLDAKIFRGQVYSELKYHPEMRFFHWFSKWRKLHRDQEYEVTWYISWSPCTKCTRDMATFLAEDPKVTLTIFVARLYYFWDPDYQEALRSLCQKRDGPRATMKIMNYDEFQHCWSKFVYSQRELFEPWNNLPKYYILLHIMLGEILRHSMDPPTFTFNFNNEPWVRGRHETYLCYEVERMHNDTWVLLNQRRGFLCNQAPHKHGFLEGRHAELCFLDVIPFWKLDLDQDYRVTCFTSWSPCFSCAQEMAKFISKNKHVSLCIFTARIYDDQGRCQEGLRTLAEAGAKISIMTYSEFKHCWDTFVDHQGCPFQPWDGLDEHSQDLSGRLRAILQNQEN
aDG glyco act: alpha-DG glycosylation activation; Pro5-aDG cells, alpha-DG glycosylation AlphaScreen (IIH6); 0% Pro5, 100% B10-LARGE cell signal; activation, % at 10 µM; 360,000 tested, 0.22% active; AID 624168;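 active means activation of at least 8% versus controls, or a plate z-score of at least 8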;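 further: Pro5 are CHO cells carrying HIG-tagged alpha-DG that lacks glycosylation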
rCAG binder conf: r(CAG) RNA repeat binding, confirmation; inhibition, % at 3 µM; AID 652065; shares compounds with rCAG RNA binder; 4,300 tested, 70% active; TO-PRO-1 dye displacement fluorescence;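 active means inhibition above a per-plate cutoff, the mean inhibition of sample wells plus 3 SD, cut at about 35% in these data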;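 further: loss of TO-PRO-1 fluorescence as compound displaces dye from 1x1 AA loop RNA; 0% = DMSO only wells and 100% = 100 µM mitoxantrone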
DNA CAG counter: DNA CAG dye complex inhibition counter-screen | 4,300 tested, 94% active | AID 652068 | inhibition, % at 3 µM | d(CAG) DNA oligo TO-PRO-1 dye displacement, fluorescence | shares compounds with rCAG RNA binder;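 active means inhibition above its plate's cutoff, the mean test-well inhibition plus 3 SD, cut at about 4.8% in these data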;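 further: 0% = DNA dye mix with DMSO and 100% = 100 µM mitoxantrone; hits displace the dye from DNA and so lower well fluorescence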
An asterisk follows results filed as active; ? = inconclusive; nt = no result given. Shown are actives, neighbours in structure and some others; about 5.4% of the full set was active somewhere.

SMILES	rCAG RNA binder	ALR inh	A3A deaminase	PHOSPHO1 inh	A3G deaminase	aDG glyco act	rCAG binder conf	DNA CAG counter
CC(C)(C)c1ccc(CC(=O)N2CCC2(C)C(=O)NS(=O)(=O)c2ccccc2C(F)(F)F)cc1 (configuration not stated)	58*	nt	nt	nt	nt	0	45*	13*
O=C(O)C(Cc1ccccc1)N1C(=O)/C(=C/c2ccccc2)SC1=S (configuration not stated)	53*	5	-3	-1	-4	0	56*	20*
COCc1cc(C)n(CC(=O)N/N=C/c2ccc(-c3ccc(Cl)c(C(=O)O)c3)o2)c(=O)c1C#N	38*	5	8	2	0	0	41*	14*
CC1(C(=O)NS(=O)(=O)c2ccc(Cl)s2)CCN1C(=O)Cc1cc(F)ccc1F (configuration not stated)	8	nt	nt	nt	nt	0	nt	nt
Cc1ccc([C@@H]2CC=C(C(=O)O)[C@H](c3ccc(F)cc3)N2S(=O)(=O)c2ccc(C)cc2)cc1	54*	nt	-3	nt	-11	0	61*	24*
Cc1cccc(NC(=O)CN2C(=O)S/C(=C\c3ccc(-c4cccc(C(=O)O)c4C)o3)C2=O)c1	15	-8	6	53	4	nt	nt	nt
CCOc1ccccc1OCCOCCOc1c(Cl)cccc1Cl	-1	nt	-1	-7	-6	0	nt	nt
NS(=O)(=O)c1ccc(-c2ccc(/C=N/NC(=O)c3ccc([N+](=O)[O-])cc3)o2)cc1	2	-10	-7	49	3	0	nt	nt
COc1ccc(C(=O)N/C(=C/c2ccc(Cl)cc2)C(=O)Nc2ccc(C(=O)O)cc2)cc1	46*	58	-4	13	-7	0	42*	12*
O=C(Nc1ccccc1C(=O)NCC1CC1)c1cccs1	0	nt	nt	nt	nt	nt	nt	nt
CSCC[C@H](NC(=O)c1cc2c([nH]c3ccccc32)c(-c2ccccc2)n1)C(=O)O	55*	nt	-2	29	-9	0	50*	14*
COc1ccc(C=O)cc1-c1cc(C(C)=O)c2n(c1=O)CCC2	7	nt	nt	nt	nt	nt	nt	nt
Cc1nn(-c2ccc(F)cc2)c(Cl)c1/C=C(\CC(=O)O)c1nc2ccccc2s1	38*	6	0	36	-9	0	45*	11*
CCc1cc(C(=O)O)c(NC(=O)/C=C/c2ccc(OC)c(OC)c2)s1	56*	-3	8	25	-6	0	40*	9.9*
CC(C)(C)c1ccc(CC(=O)N2CCC2(C)C(=O)NS(=O)(=O)Cc2ccccc2)cc1 (configuration not stated)	41*	nt	nt	nt	nt	0	36*	9.3*
O=C(O)C(Cc1ccccc1)N1C(=O)C=CC1=O (configuration not stated)	-1	nt	nt	nt	nt	0	nt	nt
CCCC[C@@H]1C=C(C(=O)O)[C@H](c2ccc(Cl)cc2)N1S(=O)(=O)c1ccc(C)cc1	58*	14	-6	nt	-5	0	54*	20*
Cc1ccc(-c2cc(C(=O)Nc3ccc(S(=O)(=O)Nc4ncccn4)cc3)c3ccccc3n2)cc1	58*	1	0	15	-5	0	64*	20*
CCOc1ccc(/C=C(\C(=O)O)c2ccc(S(=O)(=O)N3CCCCC3)s2)cc1OC	38*	3	5	nt	-3	0	35*	10*
O=C(c1ccccc1)c1ccc2nc(-c3ccco3)c(-c3ccco3)nc2c1	42*	-7	60	-103	42	0	70*	36*
Cc1ccc(NC(=O)CN(C)C(=O)c2cccnc2Nc2cccc(C(F)(F)F)c2)cc1	44*	4	0	37	-5	0	16	5.8*
N#Cc1c(C#N)c(SSc2c(C#N)c(C#N)c(N)n2-c2ccccc2)n(-c2ccccc2)c1N	3	nt	nt	nt	nt	1	nt	nt
CCOC(=O)CC1=NN(c2ccccc2)C(=O)C1	38*	-44	-3	55	-1	0	9	5.0*
O=C(NCc1ccccc1)[C@H]1CCCN1C(=O)[C@H]1CCCN1C(=O)c1ccc(F)c(C(F)(F)F)c1	0	nt	nt	nt	nt	nt	nt	nt
O=C1C(=Cc2cn(-c3ccccc3)nc2-c2ccc(OCc3ccc(Cl)cc3)cc2)SC(=S)N1CCS(=O)(=O)O	68*	nt	nt	nt	nt	0	58*	43*
SMILES	rCAG RNA binder	ALR inh	A3A deaminase	PHOSPHO1 inh	A3G deaminase	aDG glyco act	rCAG binder conf	DNA CAG counter
CCCC(=O)Nc1cccc(C(=O)Nc2ccccc2OCC)c1	-1	-2	-3	-5	-2	nt	nt	nt
COc1ccc(C(=O)COC(=O)/C=C/c2ccccc2)cc1	-3	-1	1	5	-3	0	nt	nt
S=c1[nH]nc(-c2cc(-c3ccccc3)n[nH]2)n1/N=C/c1ccc(Br)s1	71*	9	-3	-36	-8	0	79*	46*
O=[N+]([O-])c1ccc(S(=O)(=O)Nc2nnc(C3CCCCC3)s2)cc1	47*	-12	-1	-104	-3	0	34	8.3*
CC(C)(C)c1ccc(-c2c(C(=O)O)c(C(=O)O)c3n2CSC3)cc1	49*	55	8	-6	-1	0	41*	8.4*
COc1cc(/C=C2/C(=O)NN(c3ccc(Cl)cc3)C2=O)cc(Br)c1O	46*	98*	16	15	24	0	25	8.9*
Cc1ccc(N2CC(C(=O)Nc3ccc(S(=O)(=O)Nc4nccs4)cc3)CC2=O)cc1 (configuration not stated)	36*	46	-2	-7	-5	0	27	6.7*
Cc1cccc(OCCCC(=O)Nc2ccc(S(=O)(=O)Nc3nccs3)cc2)c1C	59*	-1	5	11	-4	1	49*	17*
CC(=O)NCC(=O)NC1CCCc2c1cnn2-c1ccc(C(C)(C)C)cc1 (configuration not stated)	-8	nt	-6	24	-8	0	nt	nt
O=C(OC12CCCN(C1)/C(=C/c1ccncc1)C2)c1ccco1 (configuration not stated)	3	nt	nt	nt	nt	nt	nt	nt
Cc1cc(C(=O)CSc2nc3ccccc3o2)c(C)n1C1CC1	3	39	3	18	2	0	nt	nt
C=CCn1c(SCC(=O)Nc2ccc(C(=O)OC(C)C)cc2)nnc1-c1cccs1	0	-5	-3	-31	-4	1	nt	nt
NC(c1csc(NC(=O)Nc2cccc(Cl)c2)n1)C1CCCCC1 (configuration not stated)	47*	nt	nt	nt	nt	-1	31	5.9*

Compound activity deposited in PubChem by several laboratories.
